# Experiments:
# Assay in all cases: DAPPL (digital affinity profiling via proximity ligation, sequencing); 10 mM Tris-HCl pH 7.5, 50 mM NaCl, 1 mM DTT, 4% glycerol, room temperature, 30 min; GST-TFs on glutathione beads, 16-mer random dsDNA library, 0.1% formaldehyde crosslink after washing; high values mean tight binding
# FLI1 = target: T1, FLI1 (Homo sapiens, UniProt Q01543 1-452); settings: protein: recombinant; tags: N-terminal GST; dsDNA, one strand shown
# T1 sequence: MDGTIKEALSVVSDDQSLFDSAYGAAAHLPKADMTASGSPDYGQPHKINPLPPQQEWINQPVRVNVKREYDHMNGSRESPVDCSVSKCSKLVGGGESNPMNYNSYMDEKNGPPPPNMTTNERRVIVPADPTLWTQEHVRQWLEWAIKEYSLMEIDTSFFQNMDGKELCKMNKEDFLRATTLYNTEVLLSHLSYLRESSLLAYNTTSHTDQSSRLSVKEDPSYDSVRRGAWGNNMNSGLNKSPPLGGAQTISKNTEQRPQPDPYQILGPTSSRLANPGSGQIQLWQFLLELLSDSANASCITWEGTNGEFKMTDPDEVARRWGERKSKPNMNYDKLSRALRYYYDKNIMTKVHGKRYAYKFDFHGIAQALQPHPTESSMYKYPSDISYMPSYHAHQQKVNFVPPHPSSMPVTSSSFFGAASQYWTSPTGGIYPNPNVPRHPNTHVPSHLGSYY
# Method in brief: (§1)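 GST fusions of human transcription factors were expressed in yeast and captured with glutathione beads. Once given DNA barcodes and pooled alongside a tag-only sample, they were incubated for 30 min at room temperature with 200 nmole of a random double-stranded 16-mer DNA library in Tris/NaCl/DTT/glycerol buffer, then washed, crosslinked (0.1% formaldehyde), proximity-ligated, PCR-amplified and sequenced on an Illumina NextSeq500. The binding signal of each hexamer is its read frequency for a factor divided by its frequency for the tag-only sample.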
# ELK1 = target: T2, ELK1 (Homo sapiens, UniProt P19419 1-428); settings: protein: recombinant; tags: N-terminal GST; dsDNA, one strand shown
# T2 sequence: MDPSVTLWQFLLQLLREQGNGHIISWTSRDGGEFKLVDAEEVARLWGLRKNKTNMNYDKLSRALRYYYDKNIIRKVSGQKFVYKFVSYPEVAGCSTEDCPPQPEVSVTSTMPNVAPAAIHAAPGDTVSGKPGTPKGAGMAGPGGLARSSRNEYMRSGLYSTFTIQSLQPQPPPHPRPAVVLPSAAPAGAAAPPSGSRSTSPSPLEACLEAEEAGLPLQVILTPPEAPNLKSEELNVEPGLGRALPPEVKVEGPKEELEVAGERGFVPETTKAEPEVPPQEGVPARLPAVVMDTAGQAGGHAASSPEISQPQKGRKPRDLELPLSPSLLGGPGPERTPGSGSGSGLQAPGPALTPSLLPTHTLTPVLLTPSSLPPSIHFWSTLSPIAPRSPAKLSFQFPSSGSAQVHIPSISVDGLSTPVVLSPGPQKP
# Method in brief: as §1
# GABPA = target: T3, GABPA (Homo sapiens, UniProt Q06546 1-454); settings: protein: recombinant; tags: N-terminal GST; dsDNA, one strand shown
# T3 sequence: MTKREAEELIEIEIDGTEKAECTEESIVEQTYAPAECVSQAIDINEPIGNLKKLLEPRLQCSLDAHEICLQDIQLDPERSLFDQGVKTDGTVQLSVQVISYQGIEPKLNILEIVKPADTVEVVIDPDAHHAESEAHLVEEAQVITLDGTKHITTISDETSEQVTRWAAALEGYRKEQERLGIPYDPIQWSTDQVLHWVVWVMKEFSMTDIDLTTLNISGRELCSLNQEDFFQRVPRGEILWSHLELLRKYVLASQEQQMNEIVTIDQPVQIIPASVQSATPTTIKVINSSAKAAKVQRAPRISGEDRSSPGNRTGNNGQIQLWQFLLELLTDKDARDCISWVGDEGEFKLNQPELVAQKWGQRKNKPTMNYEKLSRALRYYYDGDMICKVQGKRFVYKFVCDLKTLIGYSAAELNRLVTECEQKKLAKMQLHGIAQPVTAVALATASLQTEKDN
# Method in brief: as §1
# ERG = target: T4, ERG (Homo sapiens, UniProt P11308 1-479); settings: protein: recombinant; tags: N-terminal GST; dsDNA, one strand shown
# T4 sequence: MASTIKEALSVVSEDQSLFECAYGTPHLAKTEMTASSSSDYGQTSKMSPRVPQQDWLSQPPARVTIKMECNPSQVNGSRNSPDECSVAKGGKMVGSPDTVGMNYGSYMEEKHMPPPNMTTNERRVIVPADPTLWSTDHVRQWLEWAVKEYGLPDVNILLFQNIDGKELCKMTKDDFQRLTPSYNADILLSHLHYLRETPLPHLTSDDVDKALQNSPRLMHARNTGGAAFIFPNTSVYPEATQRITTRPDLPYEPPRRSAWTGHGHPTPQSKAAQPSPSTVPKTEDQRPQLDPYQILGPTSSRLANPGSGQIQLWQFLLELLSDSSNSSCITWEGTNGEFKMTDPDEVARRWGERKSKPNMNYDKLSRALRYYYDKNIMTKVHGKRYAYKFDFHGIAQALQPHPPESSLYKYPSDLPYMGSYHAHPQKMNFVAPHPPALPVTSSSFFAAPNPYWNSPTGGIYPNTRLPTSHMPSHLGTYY
# Method in brief: as §1
# ELF1 = ELF1 (Homo sapiens, UniProt P32519 1-619); settings: protein: recombinant; tags: N-terminal GST; dsDNA, one strand shown
# Method in brief: as §1
# EHF = target: T5, EHF (Homo sapiens, UniProt Q9NZC4 1-300); settings: protein: recombinant; tags: N-terminal GST; dsDNA, one strand shown
# T5 sequence: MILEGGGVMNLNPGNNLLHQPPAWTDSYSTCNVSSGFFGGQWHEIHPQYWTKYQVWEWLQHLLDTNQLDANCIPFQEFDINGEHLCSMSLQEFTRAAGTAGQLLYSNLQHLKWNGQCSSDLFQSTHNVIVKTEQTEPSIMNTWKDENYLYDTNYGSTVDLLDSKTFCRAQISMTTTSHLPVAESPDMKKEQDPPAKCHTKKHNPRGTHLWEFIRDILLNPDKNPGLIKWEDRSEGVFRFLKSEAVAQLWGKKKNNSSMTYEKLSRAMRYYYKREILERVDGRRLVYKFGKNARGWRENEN
# Method in brief: as §1
# SPI1 = SPI1 (Homo sapiens, UniProt P17947 1-270); settings: protein: recombinant; tags: N-terminal GST; dsDNA, one strand shown
# Method in brief: as §1
# SPIB = SPIB (Homo sapiens, UniProt Q01892 1-262); settings: protein: recombinant; tags: N-terminal GST; dsDNA, one strand shown
# Method in brief: as §1
# ELK3 = target: T6, ELK3 (Homo sapiens, UniProt P41970 1-407); settings: protein: recombinant; tags: N-terminal GST; dsDNA, one strand shown
# T6 sequence: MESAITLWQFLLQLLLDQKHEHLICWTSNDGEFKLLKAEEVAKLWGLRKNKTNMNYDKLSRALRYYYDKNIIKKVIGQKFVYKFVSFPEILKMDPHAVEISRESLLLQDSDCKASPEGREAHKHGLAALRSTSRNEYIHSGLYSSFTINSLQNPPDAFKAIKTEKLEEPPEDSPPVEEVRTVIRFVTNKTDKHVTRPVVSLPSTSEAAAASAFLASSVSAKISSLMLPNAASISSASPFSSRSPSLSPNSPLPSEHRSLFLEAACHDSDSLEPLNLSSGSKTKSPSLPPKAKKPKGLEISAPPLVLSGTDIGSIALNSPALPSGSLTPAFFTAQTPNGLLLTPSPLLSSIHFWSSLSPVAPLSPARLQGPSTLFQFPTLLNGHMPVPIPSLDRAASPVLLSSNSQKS
# Method in brief: as §1
# FEV = target: T7, FEV (Homo sapiens, UniProt Q99581 1-238); settings: protein: recombinant; tags: N-terminal GST; dsDNA, one strand shown
# T7 sequence: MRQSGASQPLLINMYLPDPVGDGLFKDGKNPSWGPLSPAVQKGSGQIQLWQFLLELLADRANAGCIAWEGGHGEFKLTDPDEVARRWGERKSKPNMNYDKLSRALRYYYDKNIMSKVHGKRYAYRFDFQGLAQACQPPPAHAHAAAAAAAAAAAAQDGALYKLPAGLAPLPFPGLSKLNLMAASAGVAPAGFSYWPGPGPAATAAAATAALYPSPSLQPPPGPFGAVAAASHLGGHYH
# Method in brief: as §1
# ETV5 = ETV5 (Homo sapiens, UniProt P41161 1-510); settings: protein: recombinant; tags: N-terminal GST; dsDNA, one strand shown
# Method in brief: as §1
# HSF1 = HSF1 (Homo sapiens, UniProt Q00613 1-529); settings: protein: recombinant; tags: N-terminal GST; chain copies: 3; dsDNA, one strand shown
# Method in brief: as §1
# SPIC = target: T8, SPIC (Homo sapiens, UniProt Q8N5J4 1-248); settings: protein: recombinant; tags: N-terminal GST; dsDNA, one strand shown
# T8 sequence: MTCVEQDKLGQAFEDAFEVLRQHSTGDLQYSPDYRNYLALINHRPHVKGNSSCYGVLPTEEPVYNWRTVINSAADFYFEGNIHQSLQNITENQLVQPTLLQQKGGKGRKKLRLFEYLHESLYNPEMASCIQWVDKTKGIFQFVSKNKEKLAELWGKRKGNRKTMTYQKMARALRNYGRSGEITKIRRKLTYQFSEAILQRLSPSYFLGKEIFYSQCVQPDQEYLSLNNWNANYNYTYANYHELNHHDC
# Method in brief: as §1
# ELF4 = ELF4 (Homo sapiens, UniProt Q99607 1-663); settings: protein: recombinant; tags: N-terminal GST; dsDNA, one strand shown
# Method in brief: as §1
# ELK4 = target: T9, ELK4 (Homo sapiens, UniProt P28324-2 1-405); settings: protein: recombinant; tags: N-terminal GST; dsDNA, one strand shown
# T9 sequence: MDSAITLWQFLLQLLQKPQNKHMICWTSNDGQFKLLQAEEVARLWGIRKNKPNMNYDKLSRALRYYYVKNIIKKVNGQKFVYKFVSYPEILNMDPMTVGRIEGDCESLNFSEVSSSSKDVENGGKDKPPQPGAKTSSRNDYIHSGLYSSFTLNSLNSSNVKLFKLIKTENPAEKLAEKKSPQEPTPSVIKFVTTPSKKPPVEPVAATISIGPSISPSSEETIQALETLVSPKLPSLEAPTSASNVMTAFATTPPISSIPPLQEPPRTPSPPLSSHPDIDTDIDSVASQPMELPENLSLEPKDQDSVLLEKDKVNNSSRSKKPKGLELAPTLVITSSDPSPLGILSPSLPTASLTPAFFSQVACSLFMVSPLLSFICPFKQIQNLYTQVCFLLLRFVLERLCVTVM
# Method in brief: as §1
# ETV2 = target: T10, ETV2 (Homo sapiens, UniProt O00321 1-342); settings: protein: recombinant; tags: N-terminal GST; dsDNA, one strand shown
# T10 sequence: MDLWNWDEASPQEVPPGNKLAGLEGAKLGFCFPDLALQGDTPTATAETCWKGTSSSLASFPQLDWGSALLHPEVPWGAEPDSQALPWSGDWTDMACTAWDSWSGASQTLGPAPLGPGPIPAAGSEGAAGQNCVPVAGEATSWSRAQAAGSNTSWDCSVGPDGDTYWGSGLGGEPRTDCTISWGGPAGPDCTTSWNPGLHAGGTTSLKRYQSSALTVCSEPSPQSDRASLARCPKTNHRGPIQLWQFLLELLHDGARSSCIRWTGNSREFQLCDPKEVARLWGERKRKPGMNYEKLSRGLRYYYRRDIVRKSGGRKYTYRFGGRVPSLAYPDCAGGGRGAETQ
# Method in brief: as §1
# ELF3 = target: T11, ELF3 (Homo sapiens, UniProt P78545 1-371); settings: protein: recombinant; tags: N-terminal GST; dsDNA, one strand shown
# T11 sequence: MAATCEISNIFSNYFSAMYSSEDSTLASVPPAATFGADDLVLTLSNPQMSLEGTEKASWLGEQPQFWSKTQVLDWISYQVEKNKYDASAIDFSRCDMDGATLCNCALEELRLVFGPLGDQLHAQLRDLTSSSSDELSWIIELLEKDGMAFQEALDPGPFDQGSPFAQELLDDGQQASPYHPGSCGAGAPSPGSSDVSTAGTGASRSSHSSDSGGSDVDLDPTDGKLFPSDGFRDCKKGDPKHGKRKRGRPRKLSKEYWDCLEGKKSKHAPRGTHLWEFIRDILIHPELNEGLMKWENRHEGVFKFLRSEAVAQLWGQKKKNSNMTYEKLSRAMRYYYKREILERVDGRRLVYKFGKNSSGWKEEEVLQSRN
# Method in brief: as §1
# CRX = CRX (Homo sapiens, UniProt O43186 1-299); settings: protein: recombinant; tags: N-terminal GST; dsDNA, one strand shown
# Method in brief: as §1
# ETV1 = ETV1 (Homo sapiens, UniProt P50549 1-477); settings: protein: recombinant; tags: N-terminal GST; dsDNA, one strand shown
# Method in brief: as §1
# Chain of ELF4 (Q99607 whole entry): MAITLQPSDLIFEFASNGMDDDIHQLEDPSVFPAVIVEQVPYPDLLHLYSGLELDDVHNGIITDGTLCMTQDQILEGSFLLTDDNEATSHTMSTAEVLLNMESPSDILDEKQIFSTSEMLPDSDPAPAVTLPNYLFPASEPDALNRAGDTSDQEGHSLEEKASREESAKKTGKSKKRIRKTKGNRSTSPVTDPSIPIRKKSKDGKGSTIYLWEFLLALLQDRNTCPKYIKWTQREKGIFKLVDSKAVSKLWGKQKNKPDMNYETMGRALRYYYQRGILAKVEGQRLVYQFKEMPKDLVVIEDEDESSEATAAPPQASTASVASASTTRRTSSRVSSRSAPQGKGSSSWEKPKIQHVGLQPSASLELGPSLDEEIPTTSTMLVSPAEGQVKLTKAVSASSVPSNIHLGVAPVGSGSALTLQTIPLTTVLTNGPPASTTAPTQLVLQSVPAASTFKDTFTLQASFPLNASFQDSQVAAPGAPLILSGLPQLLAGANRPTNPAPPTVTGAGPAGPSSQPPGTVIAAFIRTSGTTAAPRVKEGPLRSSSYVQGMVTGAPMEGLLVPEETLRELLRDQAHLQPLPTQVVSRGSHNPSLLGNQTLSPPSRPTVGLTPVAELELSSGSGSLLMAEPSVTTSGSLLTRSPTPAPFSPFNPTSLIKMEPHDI
# Chain of ETV1 (P50549 whole entry): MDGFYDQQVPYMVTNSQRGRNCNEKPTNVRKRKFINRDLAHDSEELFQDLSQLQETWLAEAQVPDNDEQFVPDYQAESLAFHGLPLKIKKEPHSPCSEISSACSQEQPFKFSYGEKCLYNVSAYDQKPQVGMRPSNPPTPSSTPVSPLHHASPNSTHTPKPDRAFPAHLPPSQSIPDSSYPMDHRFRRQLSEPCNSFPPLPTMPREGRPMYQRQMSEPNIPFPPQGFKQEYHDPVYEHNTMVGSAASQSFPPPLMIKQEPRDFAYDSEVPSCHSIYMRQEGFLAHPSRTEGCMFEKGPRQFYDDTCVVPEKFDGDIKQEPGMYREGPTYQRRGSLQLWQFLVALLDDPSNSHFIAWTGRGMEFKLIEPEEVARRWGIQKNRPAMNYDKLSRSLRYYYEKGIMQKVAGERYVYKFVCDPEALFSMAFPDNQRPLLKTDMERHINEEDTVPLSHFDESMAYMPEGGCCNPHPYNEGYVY
# Chain of ELF1 (P32519 whole entry): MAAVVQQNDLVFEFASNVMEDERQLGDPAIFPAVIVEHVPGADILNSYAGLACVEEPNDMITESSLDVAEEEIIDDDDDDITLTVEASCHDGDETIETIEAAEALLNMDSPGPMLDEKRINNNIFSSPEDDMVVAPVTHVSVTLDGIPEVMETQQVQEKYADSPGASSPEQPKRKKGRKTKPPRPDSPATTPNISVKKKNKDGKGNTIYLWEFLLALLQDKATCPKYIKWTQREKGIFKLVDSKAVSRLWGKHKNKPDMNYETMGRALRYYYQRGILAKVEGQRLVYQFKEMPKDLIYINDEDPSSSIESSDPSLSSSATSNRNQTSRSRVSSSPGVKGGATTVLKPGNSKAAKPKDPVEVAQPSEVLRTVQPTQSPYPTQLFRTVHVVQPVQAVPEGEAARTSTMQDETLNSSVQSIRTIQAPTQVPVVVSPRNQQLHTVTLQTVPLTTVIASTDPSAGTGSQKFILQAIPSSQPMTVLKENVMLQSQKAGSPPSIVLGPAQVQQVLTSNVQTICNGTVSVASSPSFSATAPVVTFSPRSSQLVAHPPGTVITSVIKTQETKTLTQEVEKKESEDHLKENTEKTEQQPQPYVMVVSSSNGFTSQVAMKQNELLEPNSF
# Chain of CRX (O43186 whole entry): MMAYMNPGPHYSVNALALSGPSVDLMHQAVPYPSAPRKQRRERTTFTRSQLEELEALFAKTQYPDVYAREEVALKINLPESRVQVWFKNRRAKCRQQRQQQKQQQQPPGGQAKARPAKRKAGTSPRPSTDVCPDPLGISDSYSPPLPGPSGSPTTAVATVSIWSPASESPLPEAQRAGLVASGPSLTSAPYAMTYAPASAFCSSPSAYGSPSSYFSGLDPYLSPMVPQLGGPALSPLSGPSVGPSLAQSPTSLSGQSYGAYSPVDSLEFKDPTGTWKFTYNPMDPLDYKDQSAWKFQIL
# Chain of SPIB (Q01892 whole entry): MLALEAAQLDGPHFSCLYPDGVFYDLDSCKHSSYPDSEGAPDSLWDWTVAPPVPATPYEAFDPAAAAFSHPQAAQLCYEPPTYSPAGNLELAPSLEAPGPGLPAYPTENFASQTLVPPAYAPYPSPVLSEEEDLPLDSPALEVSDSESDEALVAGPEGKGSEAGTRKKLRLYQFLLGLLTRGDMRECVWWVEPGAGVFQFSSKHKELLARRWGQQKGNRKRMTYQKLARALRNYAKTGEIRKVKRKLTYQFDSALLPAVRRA
# Chain of ETV5 (P41161 whole entry): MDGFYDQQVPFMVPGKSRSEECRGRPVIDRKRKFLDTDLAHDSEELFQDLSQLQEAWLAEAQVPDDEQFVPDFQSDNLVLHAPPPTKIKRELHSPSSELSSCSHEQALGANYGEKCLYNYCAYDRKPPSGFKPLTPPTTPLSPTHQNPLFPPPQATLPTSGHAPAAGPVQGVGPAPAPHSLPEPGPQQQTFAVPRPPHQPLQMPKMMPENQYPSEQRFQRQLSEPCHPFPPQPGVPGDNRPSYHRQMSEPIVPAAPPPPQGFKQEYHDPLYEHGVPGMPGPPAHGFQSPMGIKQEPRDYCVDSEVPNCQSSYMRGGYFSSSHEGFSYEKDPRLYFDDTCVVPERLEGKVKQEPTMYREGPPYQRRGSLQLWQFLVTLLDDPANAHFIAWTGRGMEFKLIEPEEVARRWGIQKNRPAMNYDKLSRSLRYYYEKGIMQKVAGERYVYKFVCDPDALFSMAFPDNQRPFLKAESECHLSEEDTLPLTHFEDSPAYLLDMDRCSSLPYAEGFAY
# Chain of HSF1 (Q00613 whole entry): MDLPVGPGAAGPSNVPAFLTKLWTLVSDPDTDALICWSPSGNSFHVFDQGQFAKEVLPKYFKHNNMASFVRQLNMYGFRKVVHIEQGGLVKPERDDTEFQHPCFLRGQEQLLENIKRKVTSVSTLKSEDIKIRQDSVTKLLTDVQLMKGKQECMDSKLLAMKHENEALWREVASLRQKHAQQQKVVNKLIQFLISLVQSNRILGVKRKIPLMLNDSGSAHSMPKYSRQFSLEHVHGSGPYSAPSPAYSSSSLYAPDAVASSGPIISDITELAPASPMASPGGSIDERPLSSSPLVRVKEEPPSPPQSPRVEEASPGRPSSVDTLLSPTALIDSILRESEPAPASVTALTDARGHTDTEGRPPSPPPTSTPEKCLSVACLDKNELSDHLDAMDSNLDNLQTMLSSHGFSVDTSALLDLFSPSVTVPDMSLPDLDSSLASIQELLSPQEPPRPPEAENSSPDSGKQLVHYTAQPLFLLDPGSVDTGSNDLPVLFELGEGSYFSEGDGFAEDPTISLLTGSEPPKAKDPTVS
sequence,measurement,setting,value
TTATGT,binding signal,FLI1,"1.3 fold enrichment (6-mer frequency, TF over GST control)"
same,binding signal,ELK1,"1.3 fold enrichment (6-mer frequency, TF over GST control)"
same,binding signal,GABPA,"1.27 fold enrichment (6-mer frequency, TF over GST control)"
same,binding signal,ERG,"1.31 fold enrichment (6-mer frequency, TF over GST control)"
same,binding signal,ELF1,"1.24 fold enrichment (6-mer frequency, TF over GST control)"
same,binding signal,EHF,"1.28 fold enrichment (6-mer frequency, TF over GST control)"
same,binding signal,SPI1,"1.31 fold enrichment (6-mer frequency, TF over GST control)"
same,binding signal,SPIB,"1.32 fold enrichment (6-mer frequency, TF over GST control)"
same,binding signal,ELK3,"1.22 fold enrichment (6-mer frequency, TF over GST control)"
same,binding signal,FEV,"1.15 fold enrichment (6-mer frequency, TF over GST control)"
same,binding signal,ETV5,"1.38 fold enrichment (6-mer frequency, TF over GST control)"
same,binding signal,HSF1,"1.63 fold enrichment (6-mer frequency, TF over GST control)"
same,binding signal,SPIC,"1.17 fold enrichment (6-mer frequency, TF over GST control)"
same,binding signal,ELF4,"1.38 fold enrichment (6-mer frequency, TF over GST control)"
same,binding signal,ELK4,"1.38 fold enrichment (6-mer frequency, TF over GST control)"
same,binding signal,ETV2,"1.13 fold enrichment (6-mer frequency, TF over GST control)"
same,binding signal,ELF3,"1.41 fold enrichment (6-mer frequency, TF over GST control)"
same,binding signal,CRX,"2.24 fold enrichment (6-mer frequency, TF over GST control)"
same,binding signal,ETV1,"1.29 fold enrichment (6-mer frequency, TF over GST control)"
